In PubChem BioAssay (NCI):
About 83,000 compounds went through this panel and 20% of them were active in at least one assay; those are over-represented in the sample as a whole.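 Interpretation: 100, growth as untreated; towards 0, rising growth inhibition; 0, no net growth; 0 to -100, cell death. Compounds scoring below 10 were considered active.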 Unmarked numbers belong to inactive results. Calls of active or inactive are those of the source.

Tested on: HL-60(TB) leukemia
Assay: NCI-60 one-dose screen, 48 h (100 = growth as untreated, 0 = no growth, -100 = all killed)
Conditions: 10 µM unless noted

| Compound | growth |
| --- | --- |
| COc1ccc(/C=C2\c3cc(OC)c(OC)c(OC)c3CC[C@@H]2O)cc1F | -22.4% (active) |
| CCCCNC(=O)c1ccccc1C | 84.4% |
| Fc1ccc(/C=C/[C@@H]2C[C@@H](F)CCO2)cc1 | 56.1% |
| N=C(N)c1ccc(-c2ccc(-c3ccc(Cl)cn3)s2)cc1 | -45.8% (active) |
| CCOS(=O)(=O)c1c(C(C)C)cc(C(C)C)cc1C(C)C | 89% |
| COc1ccc2oc(=O)cc(Cn3cc(Cn4cnc5c4c(=O)n(C)c(=O)n5C)nn3)c2c1 | 107% |
| CCN(CC)CCNc1c(C)cc(CO)c(Cl)c1C | 107% |
| COc1ccc(/C(C#N)=C/c2cccc(OC)c2OC)cc1 | 76.7% |
| COc1ccc(C2=NN(C(C)=O)C(c3cn(Cc4ccc(Cl)cc4)c4ccccc34)C2)cc1 (configuration not stated) | 79.5% |
| Nc1ccc2c(c1)c(N)nn2C(=O)Nc1ccc(Cc2ccccc2)cc1 | 16.4% |
| C=C[C@@H]1C[C@@H]2Cc3c(C)cc(C)cc3N1O2 | 0.0364% (active) |
| O=C(NNc1ccccc1)c1ncc[nH]1 | 7.71% (active) |
| N=C(N)Sc1cccc[n+]1[O-] | 27.8% |
| COc1ccc(-n2c(COc3ccc(F)cc3)n[nH]c2=S)cc1 | 126% |
| CCCCC(O)(c1ccc(Cl)cc1)C(CN1CCOCC1)c1ccc(Cl)cc1 (configuration not stated) | 53.6% |
| CCCCCCCCCCCCCCCc1ccc(N)c(OC2OC(CO)C(O)C(O)C2O)c1 (configuration not stated) | 23% |
| O=S(=O)(Nc1ncccn1)c1ccc(Nc2ccc3nnc(-c4ccncc4)n3n2)cc1 | 101% |
